# Measurements: the supplement of paper PMC10849652
# About 7,900 targets were measured; listed, in parts, are those with a hit and a random draw of the rest. About 0.6% of all pairs of compound and target were hits. A number with no mark means an inactive call.
# Legend:
# Test in all cases: log2 fold change, soluble protein after heating vs DMSO (PISA); higher = thermal stabilisation; K562 cells, 10 uM, 30 min; active = over 0.2 and 3.5 SD of the protein, either way, in both replicates (recomputed)
# bafetinib = compound: Cc1ccc(NC(=O)c2ccc(CN3CC[C@H](N(C)C)C3)c(C(F)(F)F)c2)cc1Nc1nccc(-c2cncnc2)n1 [bafetinib]
# Summary of the method: (§1)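 Soluble protein was quantified by TMTpro 16plex LC-MS/MS after channel sums were equalised. It was obtained as the supernatant after 21,000xg for 90 min from pooled aliquots of K562 cells (2×10^6 cells/mL, 10 μM compound, 30 min) heated for 3 min across 48°C-58°C and extracted in PBS with 0.5% NP-40 at 4°C. Thermal stability values are relative to control samples and come from duplicates. They are given as log2 fold changes.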
# [1] = compound: Cc1cccc(CC(=O)N2CCc3c2ccc(-c2cn(C)c4ncnc(N)c24)c3F)n1
# Summary of the method: as §1
# nilotinib = compound: Cc1cn(-c2cc(NC(=O)c3ccc(C)c(Nc4nccc(-c5cccnc5)n4)c3)cc(C(F)(F)F)c2)cn1 [nilotinib]
# Summary of the method: as §1
# [2] = compound: Cc1nc(Nc2n[nH]c3c2CN(C(=O)N[C@H](CN(C)C)c2ccccc2)C3(C)C)c2sccc2n1
# Summary of the method: as §1
# dasatinib = compound: Cc1nc(Nc2ncc(C(=O)Nc3c(C)cccc3Cl)s2)cc(N2CCN(CCO)CC2)n1 [dasatinib]
# Summary of the method: as §1
# [3] = compound: Cc1ncc(-c2ccnc(Nc3ccc(S(C)(=O)=O)cc3)n2)n1C(C)C
# Summary of the method: as §1
# [4] = compound: Cn1cc(-c2ccc3c(c2)CCN3C(=O)Cc2cccc(C(F)(F)F)c2)c2c(N)ncnc21
# Summary of the method: as §1
# tipifarnib = compound: Cn1cncc1[C@@](N)(c1ccc(Cl)cc1)c1ccc2c(c1)c(-c1cccc(Cl)c1)cc(=O)n2C [tipifarnib]
# Summary of the method: as §1
# mubritinib = compound: FC(F)(F)c1ccc(/C=C/c2nc(COc3ccc(CCCCn4ccnn4)cc3)co2)cc1 [mubritinib]
# Summary of the method: as §1
# [5] = compound: NC(=O)Nc1cc(-c2cccc(F)c2)sc1C(=O)N[C@H]1CCCNC1
# Summary of the method: as §1
# [6] = compound: NC(=O)c1cnc(N[C@@H]2CCCC[C@@H]2N)nc1Nc1cccc(-n2nccn2)c1
# Summary of the method: as §1
# [7] = compound: NC1(c2ccc(-c3nc4ccn5c(=O)[nH]nc5c4cc3-c3ccccc3)cc2)CCC1
# Summary of the method: as §1
# [8] = compound: NCC(=O)Nc1ccc(-n2nc(C(F)(F)F)cc2-c2ccc3c(ccc4ccccc43)c2)cc1
# Summary of the method: as §1
# entinostat = compound: Nc1ccccc1NC(=O)c1ccc(CNC(=O)OCc2cccnc2)cc1 [entinostat]
# Summary of the method: as §1
# vorinostat = compound: O=C(CCCCCCC(=O)Nc1ccccc1)NO [vorinostat]
# Summary of the method: as §1
# citarinostat = compound: O=C(CCCCCCNC(=O)c1cnc(N(c2ccccc2)c2ccccc2Cl)nc1)NO [citarinostat]
# Summary of the method: as §1
# silmitasertib = compound: O=C(O)c1ccc2c(c1)nc(Nc1cccc(Cl)c1)c1ccncc12 [silmitasertib]
# Summary of the method: as §1
# [9] = compound: O=C1NC(=O)C(c2cnc3ccccn23)=C1c1cn2c3c(cc(F)cc13)CN(C(=O)N1CCCCC1)CC2
# Summary of the method: as §1
# [10] = compound: c1cc(OCCN2CCCCC2)cc(-c2n[nH]c3ccc(-c4nnc[nH]4)cc23)c1
# Summary of the method: as §1
# [11] = compound: Cn1cc(-c2ccc3nnc(C(F)(F)c4ccc5ncccc5c4)n3n2)cn1
# Summary of the method: as §1
# Sequence of UniProt P62191 (P62191 whole entry, looked up): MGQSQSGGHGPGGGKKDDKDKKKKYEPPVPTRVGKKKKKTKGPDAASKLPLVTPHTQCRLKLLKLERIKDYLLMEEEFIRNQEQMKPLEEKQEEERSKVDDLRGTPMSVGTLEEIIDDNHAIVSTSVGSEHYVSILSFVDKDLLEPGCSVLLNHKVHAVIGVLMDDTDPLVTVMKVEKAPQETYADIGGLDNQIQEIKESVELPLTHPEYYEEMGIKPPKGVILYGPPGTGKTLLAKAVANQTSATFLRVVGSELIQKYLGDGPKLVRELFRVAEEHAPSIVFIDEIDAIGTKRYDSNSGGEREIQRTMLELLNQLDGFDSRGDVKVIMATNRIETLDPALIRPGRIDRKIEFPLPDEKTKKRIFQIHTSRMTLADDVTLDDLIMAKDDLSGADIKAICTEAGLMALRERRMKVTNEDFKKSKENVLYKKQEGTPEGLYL
# Sequence of UniProt Q15173 (Q15173 whole entry, looked up): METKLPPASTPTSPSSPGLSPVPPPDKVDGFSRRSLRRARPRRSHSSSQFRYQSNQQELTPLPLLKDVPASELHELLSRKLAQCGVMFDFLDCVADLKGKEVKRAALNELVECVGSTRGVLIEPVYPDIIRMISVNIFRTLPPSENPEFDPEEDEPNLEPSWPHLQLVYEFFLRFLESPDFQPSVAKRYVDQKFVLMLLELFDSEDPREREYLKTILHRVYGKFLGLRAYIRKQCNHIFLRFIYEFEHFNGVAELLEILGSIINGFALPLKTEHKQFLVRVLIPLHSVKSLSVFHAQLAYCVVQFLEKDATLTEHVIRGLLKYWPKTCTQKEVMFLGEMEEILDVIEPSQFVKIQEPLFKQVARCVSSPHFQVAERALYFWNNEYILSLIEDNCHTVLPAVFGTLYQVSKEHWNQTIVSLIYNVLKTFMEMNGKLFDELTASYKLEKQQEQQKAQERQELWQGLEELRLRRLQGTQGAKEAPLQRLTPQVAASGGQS
# Sequence of UniProt Q86TB9 (Q86TB9 whole entry, looked up): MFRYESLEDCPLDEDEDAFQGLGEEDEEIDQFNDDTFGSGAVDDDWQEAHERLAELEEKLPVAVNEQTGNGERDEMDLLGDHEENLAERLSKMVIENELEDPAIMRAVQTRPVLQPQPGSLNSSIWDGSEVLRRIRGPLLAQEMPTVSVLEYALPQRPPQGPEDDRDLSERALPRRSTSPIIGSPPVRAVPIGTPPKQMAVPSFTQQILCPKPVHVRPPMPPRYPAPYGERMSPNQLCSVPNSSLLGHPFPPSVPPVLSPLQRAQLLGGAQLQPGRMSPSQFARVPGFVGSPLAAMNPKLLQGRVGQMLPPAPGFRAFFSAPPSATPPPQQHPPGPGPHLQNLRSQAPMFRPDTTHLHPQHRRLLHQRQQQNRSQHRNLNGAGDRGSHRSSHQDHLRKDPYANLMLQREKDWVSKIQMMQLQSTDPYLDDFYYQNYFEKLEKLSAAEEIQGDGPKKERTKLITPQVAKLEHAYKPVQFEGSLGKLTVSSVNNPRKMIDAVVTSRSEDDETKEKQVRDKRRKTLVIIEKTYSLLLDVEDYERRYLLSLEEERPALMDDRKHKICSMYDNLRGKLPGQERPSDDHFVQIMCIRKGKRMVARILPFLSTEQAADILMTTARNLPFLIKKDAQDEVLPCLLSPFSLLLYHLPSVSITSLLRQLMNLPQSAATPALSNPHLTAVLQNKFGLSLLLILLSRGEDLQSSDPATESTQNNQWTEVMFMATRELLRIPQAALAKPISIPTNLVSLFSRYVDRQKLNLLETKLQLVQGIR
# Sequence of UniProt Q02156 (Q02156 whole entry, looked up): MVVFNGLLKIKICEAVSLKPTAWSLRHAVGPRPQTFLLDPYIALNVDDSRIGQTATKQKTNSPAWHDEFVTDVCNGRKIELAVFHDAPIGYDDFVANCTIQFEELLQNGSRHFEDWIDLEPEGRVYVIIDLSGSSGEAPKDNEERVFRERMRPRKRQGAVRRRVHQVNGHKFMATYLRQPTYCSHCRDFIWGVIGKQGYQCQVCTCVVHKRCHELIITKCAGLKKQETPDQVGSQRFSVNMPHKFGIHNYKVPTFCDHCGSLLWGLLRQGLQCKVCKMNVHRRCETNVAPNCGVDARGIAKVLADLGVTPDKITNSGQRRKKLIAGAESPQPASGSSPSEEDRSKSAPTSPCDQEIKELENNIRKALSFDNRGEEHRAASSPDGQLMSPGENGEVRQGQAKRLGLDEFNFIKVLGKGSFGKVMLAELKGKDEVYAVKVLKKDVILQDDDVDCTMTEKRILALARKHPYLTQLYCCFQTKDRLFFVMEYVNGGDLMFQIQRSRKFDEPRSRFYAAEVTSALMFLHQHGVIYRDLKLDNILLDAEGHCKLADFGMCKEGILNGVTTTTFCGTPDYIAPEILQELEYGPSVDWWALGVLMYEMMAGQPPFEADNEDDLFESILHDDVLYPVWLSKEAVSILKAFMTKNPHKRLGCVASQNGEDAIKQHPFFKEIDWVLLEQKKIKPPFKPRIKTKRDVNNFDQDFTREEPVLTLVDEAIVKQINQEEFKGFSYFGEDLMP
# Sequence of UniProt Q86UU1 (Q86UU1 whole entry, looked up): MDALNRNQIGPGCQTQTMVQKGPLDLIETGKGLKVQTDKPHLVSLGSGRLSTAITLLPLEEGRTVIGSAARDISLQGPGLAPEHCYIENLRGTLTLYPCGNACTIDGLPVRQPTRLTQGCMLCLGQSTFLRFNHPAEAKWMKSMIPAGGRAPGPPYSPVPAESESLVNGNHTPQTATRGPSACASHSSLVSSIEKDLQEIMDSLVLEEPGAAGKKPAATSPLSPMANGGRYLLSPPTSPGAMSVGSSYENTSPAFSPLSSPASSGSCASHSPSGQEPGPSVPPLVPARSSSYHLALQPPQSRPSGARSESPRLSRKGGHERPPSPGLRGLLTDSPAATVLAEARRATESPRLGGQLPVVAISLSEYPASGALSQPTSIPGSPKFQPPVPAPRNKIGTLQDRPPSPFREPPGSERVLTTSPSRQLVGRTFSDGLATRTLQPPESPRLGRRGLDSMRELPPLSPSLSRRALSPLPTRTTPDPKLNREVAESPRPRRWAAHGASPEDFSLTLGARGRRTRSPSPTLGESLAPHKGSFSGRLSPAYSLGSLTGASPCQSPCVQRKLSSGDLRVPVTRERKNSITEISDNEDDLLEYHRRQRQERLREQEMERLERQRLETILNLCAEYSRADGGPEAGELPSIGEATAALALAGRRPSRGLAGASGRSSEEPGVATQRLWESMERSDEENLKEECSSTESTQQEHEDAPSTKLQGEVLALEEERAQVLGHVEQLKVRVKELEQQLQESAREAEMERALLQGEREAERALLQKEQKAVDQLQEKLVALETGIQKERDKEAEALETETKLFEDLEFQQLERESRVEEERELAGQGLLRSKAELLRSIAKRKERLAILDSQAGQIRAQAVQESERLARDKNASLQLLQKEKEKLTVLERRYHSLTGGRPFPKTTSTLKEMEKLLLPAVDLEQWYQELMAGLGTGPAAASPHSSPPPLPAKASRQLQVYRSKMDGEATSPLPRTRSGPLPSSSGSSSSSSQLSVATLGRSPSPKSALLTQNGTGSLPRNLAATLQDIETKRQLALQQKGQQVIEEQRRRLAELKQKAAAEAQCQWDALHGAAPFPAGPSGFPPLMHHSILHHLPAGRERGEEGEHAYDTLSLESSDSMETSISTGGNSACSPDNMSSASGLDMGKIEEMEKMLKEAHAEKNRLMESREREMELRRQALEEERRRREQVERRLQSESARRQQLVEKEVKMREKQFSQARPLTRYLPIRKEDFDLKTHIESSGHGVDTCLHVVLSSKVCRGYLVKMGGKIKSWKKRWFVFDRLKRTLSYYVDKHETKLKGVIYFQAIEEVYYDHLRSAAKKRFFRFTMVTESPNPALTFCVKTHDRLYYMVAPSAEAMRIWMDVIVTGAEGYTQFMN
# Sequence of UniProt Q15111 (Q15111 whole entry, looked up): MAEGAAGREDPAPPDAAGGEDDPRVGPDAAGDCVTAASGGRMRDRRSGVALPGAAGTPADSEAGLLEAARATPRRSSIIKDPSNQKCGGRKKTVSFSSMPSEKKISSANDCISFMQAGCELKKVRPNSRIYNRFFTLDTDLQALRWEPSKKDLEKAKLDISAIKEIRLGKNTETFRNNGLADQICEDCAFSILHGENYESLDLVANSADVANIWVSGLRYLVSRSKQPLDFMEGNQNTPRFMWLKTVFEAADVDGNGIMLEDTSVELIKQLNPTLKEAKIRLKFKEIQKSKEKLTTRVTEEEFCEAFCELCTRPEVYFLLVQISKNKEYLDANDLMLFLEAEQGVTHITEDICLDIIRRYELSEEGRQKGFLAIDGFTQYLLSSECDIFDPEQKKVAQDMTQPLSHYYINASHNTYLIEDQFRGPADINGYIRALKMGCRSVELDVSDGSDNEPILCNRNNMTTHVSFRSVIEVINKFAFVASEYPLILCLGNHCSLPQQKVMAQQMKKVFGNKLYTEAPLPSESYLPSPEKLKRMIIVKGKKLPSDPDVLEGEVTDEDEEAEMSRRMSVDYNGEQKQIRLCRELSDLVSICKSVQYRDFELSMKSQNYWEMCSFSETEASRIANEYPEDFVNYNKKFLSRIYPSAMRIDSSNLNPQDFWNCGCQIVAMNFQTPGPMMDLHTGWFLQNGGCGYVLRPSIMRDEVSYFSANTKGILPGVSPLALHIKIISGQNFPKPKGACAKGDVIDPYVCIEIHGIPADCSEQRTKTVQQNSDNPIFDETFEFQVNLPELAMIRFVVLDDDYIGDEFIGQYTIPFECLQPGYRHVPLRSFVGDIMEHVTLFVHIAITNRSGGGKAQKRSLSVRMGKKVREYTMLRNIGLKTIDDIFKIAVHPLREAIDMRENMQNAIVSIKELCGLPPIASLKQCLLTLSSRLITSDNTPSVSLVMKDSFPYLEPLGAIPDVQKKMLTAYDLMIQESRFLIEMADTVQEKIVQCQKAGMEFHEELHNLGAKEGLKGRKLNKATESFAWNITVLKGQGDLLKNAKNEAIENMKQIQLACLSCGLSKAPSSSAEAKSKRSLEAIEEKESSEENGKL
Target,log2 fold change (bafetinib),log2 fold change [1],log2 fold change (nilotinib),log2 fold change [2],log2 fold change (dasatinib),log2 fold change [3],log2 fold change [4],log2 fold change (tipifarnib),log2 fold change (mubritinib),log2 fold change [5],log2 fold change [6],log2 fold change [7],log2 fold change [8],log2 fold change (entinostat),log2 fold change (vorinostat),log2 fold change (citarinostat),log2 fold change (silmitasertib),log2 fold change [9],log2 fold change [10],log2 fold change [11]
PRKCE (UniProt Q02156),0.001,0.02,-0.024,-0.335 (active),-0.118,0.004,0.051,-0.049,0.052,-0.068,-0.084,-0.177,-0.078,0.01,0.107,-0.019,-0.016,-0.018,-0.055,–
PCBP2 (UniProt F8VRH0),0.293,-0.039,-0.347,-0.215,-0.146,-0.009,0.112,0.067,0.129,0.187,-0.017,-0.175,0.013,0.051,0.247,0.006,-0.105,0.144,-0.01,–
PLCL1 (UniProt Q15111),-0.045,0.039,-0.06,-0.197,–,-0.324,-0.116,–,-0.018,0.05,-0.035,-0.069,-0.01,0.043,-0.012,0.02,-0.475,-0.854 (active),0.05,0.028
PATL1 (UniProt Q86TB9),-0.007,0.034,–,–,-0.032,–,0.08,0.039,-0.04,0.054,-0.213,-0.047,-0.025,0.052,0.106,0.02,0.04,0.069,-0.093,-0.013
PPP2R5B (UniProt Q15173),0.006,-0.057,-0.187,0.095,-0.047,-0.042,–,-0.067,-0.023,–,0.017,-0.167,-0.006,–,0.112,0.122,0,–,0.127,–
PHLDB1 isoform 2 (UniProt Q86UU1),-0.112,0.117,0.136,-0.265,-0.073,-0.128,0.061,0.057,0.14,–,0.112,-0.057,-0.186,–,0.229,-0.014,0.045,-0.178,-0.117,0.016
PSMC1 (UniProt P62191),0.065,0.02,-0.025,0.062,0.036,-0.014,-0.082,0.087,-0.015,0.011,0.029,0.014,0.043,-0.013,-0.013,-0.032,0.001,0.026,-0.047,0
PHKA1 (UniProt P46020),0.023,-0.004,-0.233,-0.021,-0.303,0.023,0.027,0.083,-0.04,0.03,0.046,-0.202,–,-0.005,0.013,0.128,0.004,0.027,-0.068,-0.092
